Hit rate of the full screen: of about 290,000 compounds, about 890 (0.31%) were called active. Cut-off read from the data, not from the text of the source: active = inhibition mostly above about 52% (no sharp cut-off); inactive = mostly below about 76%. Many of the other results were omitted from the sample, so actives are more common in it than they were.
Assay: cell-free HIV fusion peptide-binding blockers – biochemical, uHTS, fluorescence dequenching, primary screen (AID 1986)
Settings: 30 min, stronger effect = higher value
[1] = measured here: repeat confirmation average inhibition, at 18.6 µM

SMILES	inhibition (at 20 µM)	inhibition [1]
CCOC(=O)c1c(/N=C/C2=C(O)CCCC2=O)sc2c1CCCC2	-0.2% (inactive)	–
COc1c(/C=C2\SC(=Nc3ccccc3Cl)NC2=O)cccc1[N+](=O)[O-]	20% (inactive)	–
CCn1cc(C(=O)N2CCCC2)c(=O)c2cc(S(=O)(=O)N3CC(C)CC(C)C3)ccc21 (configuration not stated)	1.1% (inactive)	–
CCOc1ccc(C2C(C(=O)c3ccco3)=C(O)C(=O)N2Cc2cccnc2)cc1 (configuration not stated)	0.5% (inactive)	–
N#C/C(=C/c1ccc(N2CCCCC2)o1)C(=O)Nc1ccc(Cl)cc1	44.8% (inactive)	–
CN1CC=C2C(C#N)=C(N)C(C#N)(C#N)[C@H](c3cccc(Cl)c3)C2C1 (some centres not stated)	25.6% (inactive)	–
Cc1ccc(S(=O)(=O)/N=C2/NC(=O)/C(=C/c3ccncc3)S2)cc1	0.8% (inactive)	–
CC(C(=O)Nc1ccc(O)cc1C(=O)O)N1C(=O)/C(=C\c2cccs2)SC1=S (configuration not stated)	50.1% (inactive)	46.3%
Cn1c(=O)c2cc(S(=O)(=O)NCCC(=O)NC3CCCCCCC3)ccc2n(C)c1=O	70.9% (active)	–
O=C(Oc1cccc(-n2cnnn2)c1)c1ccco1	12% (inactive)	–
Cc1ccc(-n2c(=O)c3ccc(C(=O)NCc4ccco4)cc3n(Cc3ccccc3C#N)c2=O)cc1	-1.1% (inactive)	–
Cc1ccccc1C(=NC(=O)c1ccccc1)c1ccccc1	0.6% (inactive)	–
CCOC(=O)CNC(=O)Cn1cnc2c(nnn2-c2ccccc2)c1=O	-0.8% (inactive)	–
CCC1(c2ccccc2)NC(=O)N(CC(=O)Nc2ccc(S(N)(=O)=O)cc2)C1=O (configuration not stated)	1.2% (inactive)	–
Nc1c(C2=NCCO2)nnn1Cc1ccccc1	-0.3% (inactive)	–
Cc1cc(C)c2c(c1)NC(c1cc3c(cc1Br)OCO3)C1CC=CC21 (configuration not stated)	7.4% (inactive)	–
Cc1cc(OCC(=O)NCc2cccnc2)c2c(C)c(Cc3ccccc3)c(=O)oc2c1	1.1% (inactive)	–
Cc1ccc2c(c1)N(CCC(=O)NCCCOC(C)C)C(=O)C(C)O2 (configuration not stated)	-1.1% (inactive)	–
Clc1ccccc1OCCn1nnc2ccccc21	-2% (inactive)	–

SMILES	inhibition (at 20 µM)	inhibition [1]
CCCCN(CCCC)C(=O)c1cc2ccccc2c(=O)o1	-1.7% (inactive)	–
COc1ccccc1NC(=O)c1ccc(-c2nn(C)c(=O)c3ccccc23)cc1	0.7% (inactive)	–
COc1ccc(OC)c(-c2oc3ccccc3c(=O)c2O)c1	-0.8% (inactive)	–
COc1ccc(C2CC(=O)c3cnc(NC(=O)c4cccc(OC)c4)nc3C2)cc1 (configuration not stated)	5.8% (inactive)	–
Cc1cc(-c2ccc(Cl)s2)n[nH]1	0% (inactive)	–
O=C(CCN1C(=O)/C(=C/c2ccco2)SC1=S)Nc1ccc(O)cc1C(=O)O	52.5% (inactive)	30.6%
N=C1/C(=C\c2coc3ccccc3c2=O)C(=O)N=C2SC(c3ccncc3)=NN12	146% (inactive)	–
CN(CCc1ccccn1)C1CCCN(S(=O)(=O)c2ccc(F)c(Cl)c2)C1 (configuration not stated)	-0.2% (inactive)	–
Cc1ccc(S(=O)(=O)Nc2nc(-c3ccccc3)cs2)cc1	6.9% (inactive)	–
COc1cc(/C=c2\sc3nc(=O)c(-c4ccccc4)nn3c2=O)ccc1OCCC(C)C	62.3% (inactive)	39.1%
CCN1CCN(Cc2c(O)ccc3c2O/C(=C\c2ccccc2)C3=O)CC1	67.8% (inactive)	22.1%
COCCN(C(=O)C1CCC1)c1nnc(-c2cccnc2)s1	-0.2% (inactive)	–
CCOC(=O)c1ccc(NC(=S)NCC(O)c2ccccc2)cc1 (configuration not stated)	8.7% (inactive)	–
O=C(COC(=O)CCc1ccc(S(=O)(=O)N2CCOCC2)cc1)NC(=O)NC1CCCCC1	0.6% (inactive)	–
COc1cccc(NC(=O)Cc2c(O)c3ccccc3[nH]c2=O)c1	-2.3% (inactive)	–
CCOC(=O)CNC(=O)CNC(=O)Cn1ccc2ccccc2c1=O	-0.8% (inactive)	–
O=C1/C(=C/c2ccco2)CCc2ccccc21	57.7% (active)	–
CC(C)=NNc1nc2sc3c(c2c(=O)[nH]1)CC(C)(C)OC3	6.1% (inactive)	–
COc1cc(/C=C2/C(=O)NN(c3ccccc3)C2=O)cc(Br)c1O	34.5% (inactive)	–

SMILES	inhibition (at 20 µM)	inhibition [1]
CCC(C)NC(=O)c1ccccc1NC(=O)COc1ccc(OC)cc1 (configuration not stated)	1% (inactive)	–
CCc1ccc(N=C2NC(=O)/C(=C/c3ccc(OCC(=O)O)c(OC)c3)S2)cc1	55.1% (inactive)	26.6%
COc1cccc(/C=C2\Oc3cc(OCC(=O)N4Cc5ccccc5C[C@H]4C(=O)O)ccc3C2=O)c1	64.4% (inactive)	40.9%
N#C/C(=C\c1ccc(C(=O)O)cc1)c1nc2sc3c(c2c(=O)[nH]1)CCCC3	103% (active)	–
CCOC(=O)N1CCN(C(=O)c2cc3c(=O)n4cccc(C)c4nc3s2)CC1	1.5% (inactive)	–
O=C(O)c1cccc(-n2cccc2C=C2C(=O)c3ccccc3C2=O)c1	30.1% (inactive)	–
C=C1c2cccc(O)c2C(O)=C2C(=O)[C@]3(O)C(O)=C(C(N)=O)C(=O)[C@@H](N(C)C)[C@@H]3[C@@H](O)[C@H]12	63.7% (active)	–
NC1=Nc2cccc3cccc1c23	5.1% (inactive)	–
COc1cc(/C=C2\SC(=Nc3ccccc3OC)NC2=O)ccc1O	8.2% (inactive)	–
O=c1[nH]c2ccccc2nc1/C=C(\O)c1cccs1	66.1% (active)	–
CC(=O)c1ccc(N(C)C)c2c(N(C)C)cccc12	-0.7% (inactive)	–
CCS(=O)(=O)C1=NN2C(=N)/C(=C\c3ccc(SCc4ccco4)o3)C(=O)N=C2S1	72.8% (active)	–
Cc1ccc(NC(=O)CN2C(=O)S/C(=C/c3ccc(-c4cccc(C(=O)O)c4)o3)C2=O)cc1	79.5% (active)	–
O=C(Nc1ccccc1C(=O)O)/C(=C/c1ccc([N+](=O)[O-])cc1)NC(=O)c1ccc(Br)o1	20.5% (inactive)	–
c1ccc2c(c1)CC1(CCCCC1)n1nnnc1-2	-1.4% (inactive)	–
O=S(=O)(Nc1cccc(S(=O)(=O)N2CCCCCC2)c1)c1ccccc1	-0.4% (inactive)	–
NC(=O)C[n+]1cccc2ccccc21	1.3% (inactive)	–
Cc1cccc(N=C2NC(=O)S/C2=C\c2ccco2)c1	71.9% (active)	–

From PubChem BioAssay AID1986 (Sanford-Burnham Center for Chemical Genomics, 2009)
